We go through 65 compounds from ChEMBL document CHEMBL3988442, “University of Dundee, Small-Polar-MMV Screening Library” (2021).

Structures are written as SMILES. The whole screen tested about 38,000 compounds, of which about 1,200 (3.2%) showed an effect of 50% or more. The median lay at about -58%. This excerpt belongs to a sample that is enriched for strong results.

For the experiment, the system named is Plasmodium falciparum. Briefly: Calibr Malaria Delayed Death Assay SOP. The conditions noted are these: concentration 4.99e-06 (unit not given; other assays of the set use mol/L). The format is functional, organism-based. Also noted: scale not given: in the data most compounds retested in dose-response had high values.
Take `O=S(=O)(c1cc2ccccc2o1)N1CCCC1`: the “Percent Effect” value came out at -30.68%.
On to `CNC(=O)c1ccc(CNC(=O)c2ccc(Cl)cc2F)cc1`, for which the “Percent Effect” value was -28.69%.
`COc1ccccc1COCC(O)CN(C)Cc1cccc(Cl)c1` (stereo not given): the “Percent Effect” value is listed as -103.6%.
For the compound `CCn1nnc2c1C(COCCN(C)C)CN(Cc1ccc(C)s1)C2.O=C(O)C(F)(F)F.O=C(O)C(F)(F)F` (stereo not given), the “Percent Effect” value worked out at 60.03%.
On to `O=C(O)C(F)(F)F.O=C(O)C(F)(F)F.O=C(O)CN1CCC(F)(F)C2(CCN(c3ccccc3)C2)C1` (stereo not given), for which the “Percent Effect” value is 66.58%.
For the compound `CC(C)OCc1nn(C)c2c1CCN(CC1CC1)C2.O=C(O)C(F)(F)F`, the “Percent Effect” value is recorded as -24.03%.
Turning to `CCSc1nc2ccccc2c(=O)n1OCC(=O)OC`, the “Percent Effect” value came to -35.88%.
In the case of `CN(Cc1ccncc1)CC1CCCN(CCc2ccc(Cl)cc2)C1` (stereo not given), the “Percent Effect” value is listed as -30.31%.
On to `CCN(C(=O)COC)C(c1ccc(Cl)cc1)c1ccccn1` (stereo not given), for which the “Percent Effect” value was -96.63%.
In the case of `Cc1cc(C2CCCN(CC(=O)Nc3nc4c(s3)CCC4)C2)n[nH]1` (stereo not given), the “Percent Effect” value worked out at 86.8%.
Regarding `CC(=O)N(C)CC(=O)NCC1(c2c(F)cccc2F)CCCC1`, the “Percent Effect” value is -102.3%.
Regarding `CN(Cc1ccccn1)C1CC2(CCN(Cc3ccccn3)CC2)C1.O=C(O)C(F)(F)F.O=C(O)C(F)(F)F`, the “Percent Effect” value was -38.28%.
Regarding `Cc1nn(C)cc1-c1cc(C(F)(F)F)nc(NC2CCCCC2)n1`, the “Percent Effect” value is -100.7%.
The result for `CS(=O)(=O)NC[C@H]1Cn2c(-c3ccc(Cl)cc3)cnc2CO1` reads 56.68%; that for `COc1cccc(N2CCC(N3CCOC(C(F)(F)F)C3)CC2)c1` (stereo not given), -105.8%; that for `Cn1ccnc1CNC1CCCOc2c1ccc1ccccc21` (stereo not given), 76.31%.
Take `COc1ccncc1NCc1ccsc1`: the “Percent Effect” value is listed as -36.48%.
`Cc1ccc(CN(C)C(=O)CN2CCc3ccccc3C2)o1`: the “Percent Effect” value is recorded as -48.11%.
On to `CN(C)C(CNS(=O)(=O)c1cc(F)ccc1F)c1cccn1C` (stereo not given), for which the “Percent Effect” value turned out to be 52.76%.
For `CCOc1ccc(CNC(=O)N2CCCC(CO)C2)cc1F` (stereo not given), the “Percent Effect” value is on record as -13.27%.
Turning to `CO[C@H]1CN(C(=O)c2ccnnc2)[C@@H]2COC[C@H]12`, the “Percent Effect” value came to -17.32%.
Consider `CCc1nc(CN2CCCC2C(=O)NC2CC2)cs1` (stereo not given), for which the “Percent Effect” value is recorded as -16.64%.
Turning to `O=C(c1cc(C2CC2)[nH]n1)N1CCN(Cc2ccccc2)CC1`, the “Percent Effect” value is on record as -79.8%.
In the case of `C[C@@H]1CN(Cc2cc(C3CCCCC3)no2)CC[C@]1(C)O`, the “Percent Effect” value is reported as -5.788%.
`O=C(CCn1ccc2cc(Br)ccc21)NC[C@@H]1CCCN2CCCC[C@H]12`: the “Percent Effect” value was found to be 65.78%.
On to `Clc1ccc(C2(NCc3noc(C4CC4)n3)CCOCC2)cc1`, for which the “Percent Effect” value is -1.957%.
Take `CN(C)c1ncccc1NC(=O)C1CN(Cc2ccccc2)CCO1` (stereo not given): the “Percent Effect” value is -7.192%.
On to `CSc1ccc(OCCN2CCNC(=O)CC2)cc1`, for which the “Percent Effect” value is -70.99%.
As to `COc1ccc(NC(=O)Cn2nc(C)c(C(C)=O)c2C)cc1`, the “Percent Effect” value was determined as 89.56%.
For `CN(C)Cc1nc(-n2cnc(C(=O)NC3CCCC3)c2)n2ccccc12` the value was 8.682%; for `Fc1ccc(CN2CCCC2Cn2cncn2)c2ncccc12` (stereo not given), 10.61%.
Take `c1csc(COC[C@H]2CCC[C@]23CN(Cc2ccoc2)CCO3)n1`: the “Percent Effect” value is recorded as 34.38%.
With `Cc1ccc(N2CCc3sc(C(=O)NCCN4CCCC4)cc32)nn1`, the “Percent Effect” value was -55.34%.
`COCCNC(=O)Cn1c(-c2ccc(Cl)cc2)nc(C)c(CCO)c1=O`: the “Percent Effect” value is -30.51%.
On to `CN1CC2(CCN(c3ncnc4c3CCNC4)CC2)OC1=O`, for which the “Percent Effect” value is given as -26.92%.
Take `Oc1cccc(CNCCC2CCCO2)c1` (stereo not given): the “Percent Effect” value amounted to -6.783%.
In the case of `CN1Cc2cc(F)ccc2N(CC(O)C(F)(F)F)CCC1=O` (stereo not given), the “Percent Effect” value is given as 13.79%.
The result for `CCC(OC)C(=O)NCc1cc2n(n1)CCCN(C1CCCCC1)C2` (stereo not given) reads -16.19%; that for `CCNC(=O)[C@@H]1C[C@H](N)CN1c1cc(CC)nc(N(C)C)n1`, -75.2%; that for `CC(=O)N(Cc1noc(C2CC2)n1)C1CCN(Cc2ccccn2)C1` (stereo not given), -1.635%.
For the compound `CCc1ccc(C(C)NCc2nccn2Cc2ccccc2)o1` (stereo not given), the “Percent Effect” value is listed as -17.05%.
For `CN1CC[C@H](N(Cc2ccccc2)CC2CC2)C[C@H](O)C1` the value was 80.63%; for `Cc1nccn1CCCC(=O)N1CCC2(CCC(=O)N(C(C)C)C2)CC1`, -32.26%.
In the case of `Cc1ccsc1CN(CCCC(F)(F)F)Cc1ccccn1`, the “Percent Effect” value is on record as -90.49%.
In the case of `O=c1[nH]c(CN2CCOC(Cn3cccn3)C2)nc2ccccc12` (stereo not given), the “Percent Effect” value turned out to be -93.34%.
On to `CC(C)Nc1nc(N2CCCC2)nc2c1CN(c1ncc(F)cn1)CC2`, for which the “Percent Effect” value was 23.23%.
Take `O=C(NCC(O)c1ccsc1)Nc1cccs1` (stereo not given): the “Percent Effect” value is -26.53%.
As to `Cc1oc(-c2cccc(F)c2F)nc1CN(C)CCO`, the “Percent Effect” value was determined as -89.89%.
`Cc1nc(CN2CCCC(NCc3ccc4c(c3)CCO4)C2)no1` (stereo not given): the “Percent Effect” value is on record as -110.8%.
Turning to `Cc1c(C)n(Cc2ccccn2)c2nc3c(c(N)c12)CCCCC3`, the “Percent Effect” value was 22.61%.
For `COc1ccc(C(=O)NCCN2CCC(c3cccs3)CC2)cc1OC` the value was 29.34%.
As to `CN1CCC(N(Cc2ccco2)S(=O)(=O)c2ccc(Cl)cc2)CC1`, the “Percent Effect” value was found to be 54.64%.
With `COCCn1ccnc1CN1CCc2[nH]cnc2C1c1ccccn1` (stereo not given), the “Percent Effect” value is on record as -16.31%.
Take `CN(C)S(=O)(=O)N1CC[C@]2(O)CCN(Cc3cccc(C#N)c3)C[C@@H]2C1`: the “Percent Effect” value is -65.92%.
For the compound `CC(C)CN1CCCC1c1ccc(C(=O)Nc2cc[nH]n2)s1` (stereo not given), the “Percent Effect” value was 42.59%.
The result for `Clc1ccccc1C1(c2ccnc(-c3ccncc3)n2)CCNCC1` reads 82.92%; that for `Cc1cc(I)c2c(c1)C(=O)C(CN1CCCC1)(CN1CCCC1)CO2`, -91.39%; that for `COc1ccc(CCNCc2ccco2)cc1OC`, 3.158%.
For the compound `CC(C)(N)CNS(=O)(=O)Cc1cccc2cccnc12.Cl`, the “Percent Effect” value is -113.8%.
For `CN1CCN(Cc2ccccc2Oc2nccc3occc23)CC1` the value was 77.3%.
As to `Cc1c(C(=O)NCCCC(N)=O)sc2ccc(F)cc12`, the “Percent Effect” value is listed as -72.75%.
The result for `O=C(CC1CCCO1)NCCCC(=O)Nc1ccc(Cl)cc1` (stereo not given) reads -29.37%; that for `Cc1c[nH]c(CN2CCCCC2CCn2ccnc2C)c(C)c1=O` (stereo not given), -167.9%; that for `CCc1cc(N2CCC(Nc3ccc(Cl)cn3)CC2)ncn1`, -58.54%.
As for `O=C(NC1CC1)N1CCc2ncc(CN3CCOCC3)n2CC1.O=C(O)C(F)(F)F`, the “Percent Effect” value is listed as -16.42%.
